About 2,200 (0.71%) of roughly 310,000 compounds showed an effect of 50% or more. Effects have a minus sign here. For the sample, strong results were picked, then their nearest neighbours and some compounds at random.
target: human ether-à-go-go-related gene (hERG) potassium channel (human, UniProt Q12809); assay: primary screen, population patch clamp on CHO cells stably expressing hERG; higher = less effect of the substance
Sequence (Q12809 whole entry, looked up): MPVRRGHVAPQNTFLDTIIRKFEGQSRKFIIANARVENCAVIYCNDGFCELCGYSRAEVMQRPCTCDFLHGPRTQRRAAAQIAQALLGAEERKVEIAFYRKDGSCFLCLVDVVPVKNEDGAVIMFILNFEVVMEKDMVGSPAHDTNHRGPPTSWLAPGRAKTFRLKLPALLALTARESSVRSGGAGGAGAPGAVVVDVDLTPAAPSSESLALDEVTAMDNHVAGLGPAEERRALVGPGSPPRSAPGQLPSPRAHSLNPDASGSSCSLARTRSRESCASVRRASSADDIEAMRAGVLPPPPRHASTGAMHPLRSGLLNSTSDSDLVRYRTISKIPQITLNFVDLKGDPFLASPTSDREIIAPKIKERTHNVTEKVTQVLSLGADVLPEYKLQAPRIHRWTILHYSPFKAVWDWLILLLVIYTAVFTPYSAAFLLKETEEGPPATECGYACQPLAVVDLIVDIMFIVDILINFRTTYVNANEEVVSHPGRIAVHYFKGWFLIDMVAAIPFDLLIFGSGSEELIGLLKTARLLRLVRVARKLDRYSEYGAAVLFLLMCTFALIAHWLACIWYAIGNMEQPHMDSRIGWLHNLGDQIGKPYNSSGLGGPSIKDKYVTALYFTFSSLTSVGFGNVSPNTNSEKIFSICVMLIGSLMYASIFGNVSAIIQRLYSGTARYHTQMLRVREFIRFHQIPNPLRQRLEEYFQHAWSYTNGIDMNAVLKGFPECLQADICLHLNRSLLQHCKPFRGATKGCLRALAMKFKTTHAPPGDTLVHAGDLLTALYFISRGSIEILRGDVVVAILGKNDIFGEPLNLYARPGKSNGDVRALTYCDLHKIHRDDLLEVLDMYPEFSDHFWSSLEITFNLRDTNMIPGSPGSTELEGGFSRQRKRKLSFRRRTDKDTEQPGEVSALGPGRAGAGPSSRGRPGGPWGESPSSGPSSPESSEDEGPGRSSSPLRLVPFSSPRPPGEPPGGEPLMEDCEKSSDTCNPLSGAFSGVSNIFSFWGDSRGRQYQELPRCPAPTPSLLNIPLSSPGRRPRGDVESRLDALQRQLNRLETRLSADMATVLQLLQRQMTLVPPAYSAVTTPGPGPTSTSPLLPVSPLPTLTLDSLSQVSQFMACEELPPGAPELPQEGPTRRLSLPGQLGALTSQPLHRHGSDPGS

Compound	hERG current change (%, negative = inhibition) at 1uM [%]
c1cc2c(cc1C1CCCCC1)c1c3n2CCN=C3CCC1	11.4
COc1ccc(N2CCN(CCC(=O)c3ccc4ccccc4c3)CC2)cc1	11.4
COc1ccc(C[C@H]2CN3C(=NC[C@@H]3Cc3ccccc3)N2CCNC(=O)CCC2CCCCC2)cc1	-60.4
Cc1ccc(C(=O)N/C(=C\c2sccc2C)C(=O)NCc2ccncc2)cc1	-1.07
CCOC(=O)C1(Cc2ccc(Cl)cc2)CCN(Cc2ccon2)CC1	5.86
CN(C)C(=S)NC(=NCc1ccc([N+](=O)[O-])cc1)c1ccccc1	-60.3
COc1ccc(CCn2c(=N)c(C(=O)NC3CCCC3)cc3c(=O)n4cccc(C)c4nc32)cc1	-79.9
O=C(CCN1CCN(c2ccccc2F)CC1)Nc1ccc(F)cc1	14.4
Cc1ccc2nc(SCC(=O)NC3CCCCC3)nc(=O)n2c1	-4.63
COc1cccc(CC2(CO)CCCN(Cc3cn(C)c4ccccc34)C2)c1 (stereo not drawn)	-54.8
COc1ccccc1/C(C)=N/NC(=S)NCc1ccccc1	0.32
Cc1cccc(OCC(=O)Nc2ccncc2)c1	6.41
Cc1[nH]n(-c2ccc([N+](=O)[O-])cc2)c(=O)c1C=NCCN1CCN(C(=O)c2ccccc2F)CC1	-34.2
COc1ccc(CN2CCC(C(=O)N(C)CCc3ccc(OC)c(OC)c3)CC2)c(OC)c1.O=C(O)C(=O)O	-18
Cc1cc(C)n2c(Br)c(CSc3nc4ccccc4o3)nc2n1	-53
Cc1nc(NCCC(C)C)c2nnn(Cc3ccccc3)c2n1	11.3
CC(C)=CCCC(C)CN1CCC(n2nccc2NC(=O)c2ccccc2)CC1 (stereo not drawn)	-52.2
CCCOC1OC(=O)c2c1ccc(OC)c2OC (stereo not drawn)	11.9
O=C(COc1ncnc2cc([N+](=O)[O-])ccc12)N(CCc1ccccc1)Cc1ccccc1	18.9
O=C(CSc1ccc(Cl)cc1)Nc1nnc(-c2ccco2)o1	-1.41
Cc1cc(S(=O)(=O)Nc2ccc(C(=O)NCCCN3CCOCC3)cc2)ccc1F	19.8
COCCCn1c(=S)[nH]c2c(sc3ccccc32)c1=O	14.1
Cc1cccc(NC(=O)/C(=C\c2cccs2)NC(=O)c2ccccc2)c1	-65.1
CNC(=O)CC1C(=O)N(c2ccc(Cl)cc2)C(=S)N1CCc1ccc(OC)c(OC)c1 (stereo not drawn)	10.1

Compound	hERG current change (%, negative = inhibition) at 1uM [%]
CCn1c(SCC(=O)Nc2ccc(C(C)=O)cc2)nc2nc3c(cc2c1=O)COC(C)(C)C3	14.1
CCOC(=O)c1cnc2ccc(C(=O)OC)cc2c1NCCc1ccc(OC)c(OC)c1	0.861
Cc1cc2[nH]c3c(c[n+](C)c4ccccc34)c2cc1C.[I-]	-75.9
C=CCn1c(COc2ccc(Cl)cc2)nnc1SCC(=O)c1c(N)n(C)c(=O)n(C)c1=O	10.5
Cc1nonc1CC(=O)N1CCCC(C(=O)c2cccc(C(F)(F)F)c2)C1 (stereo not drawn)	-20.6
CCC(CC)C(=O)c1c[nH]c(C(=O)NCc2ccccn2)c1	8.96
CN1CCN(c2nc(-c3ccccc3Cl)nc3ccccc23)CC1	-19.8
C=CC[n+]1c(/C=C2\C=Cc3cc(C)ccc3N2CC)ccc2ccccc21.[Br-]	-92.1
O=C(Nc1ccccc1N1CCN(C(=O)c2ccc(Cl)cc2)CC1)c1cccnc1	-77
CO/N=C/c1ccc(N2CCN(C(=O)c3cccc(C(F)(F)F)c3)CC2)c([N+](=O)[O-])c1	-2.38
COc1ccccc1-n1c(O)c(/C=C2\C=Nc3ccccc32)c(=O)[nH]c1=O	11.9
Nc1nc(SCC(=O)c2ccc([N+](=O)[O-])cc2)n[nH]1	1.72
CCCn1c2ccccc2c2cnn(CC(=O)N3CCOCC3)c(=O)c21	7.27
Cc1cc(OCC(=O)NCCCN2CCCC2=O)c2c(C)cc(=O)oc2c1	19
S=C1NC(c2ccccc2)N2C(=S)NC(c3ccccc3)N12 (stereo not drawn)	3.38
CCOC(=O)c1c(NC(=S)Nc2ccc(F)cc2)sc2c1CCC2	-21.8
CCOc1ccc(N(CC(=O)N/N=C/c2cccnc2)S(C)(=O)=O)cc1	12.9
O=[N+]([O-])c1ccc(-n2nncc2-c2ccccc2)cc1	0.0452
CN(C)CC(C)(C)CNC(C(=O)Nc1ccc(Cl)cc1C(F)(F)F)c1ccccc1 (stereo not drawn)	-72.3
Cc1ccc(NC(=O)C2CC(=O)N(CCc3ccccc3)C2)c(C)c1 (stereo not drawn)	2.1
O=C(Nc1ccccc1N1CCCCC1)c1cc(S(=O)(=O)N2CCOCC2)ccc1Cl	7.72
CSc1ccc(C(=O)C2CCCN(Cc3cccnc3)C2)cc1 (stereo not drawn)	-4.37
COc1ccc(S(=O)(=O)n2nc(OC(=O)C3CCCCC3)cc2N)cc1	9.89
COc1ccc(NC(=O)CCN2CCN(S(=O)(=O)c3ccc(Cl)cc3)CC2)cc1	2.03

Compound	hERG current change (%, negative = inhibition) at 1uM [%]
CCC(=O)Nc1cccc(C(=O)Nc2nccs2)c1	8.98
CCC(=O)c1ccc(OCC(O)Cn2nc(C)c(Br)c2C)cc1 (stereo not drawn)	-100
COCCNC(=O)C(OC(=O)c1cc2oc(C)cc2n1C)C(C)C (stereo not drawn)	7.23
COc1ccc(CN(C(=O)COc2ccccc2)c2ccccc2C(=O)O)cc1	22
O=C(Nc1ccccc1N1CCN(C(=O)c2ccc(Cl)cc2)CC1)c1ccc2c(c1)OCO2	-5.35
C#CCNC(=O)C1CCN(c2cc(C)nc(-c3ccccc3)n2)CC1	-8.78
COC(=O)c1ccccc1NC(=S)NC(=O)c1ccc2c(c1)OCO2	20.6
COc1cccc(NC(=S)N(CCCN2CCOCC2)C(C)c2cc3ccccc3o2)c1 (stereo not drawn)	10.6
CCCn1cc(CN2CCC(Cc3ccccc3)(C(=O)OCC)CC2)c(C)n1	-14
CCOC(=O)N1CCC(N2C(=O)c3ccccc3C2Nc2ccccc2C)CC1 (stereo not drawn)	-8.54
COc1ccc(-c2c[n+]3c4n2CCCCC4=C(c2ccc(Br)cc2)C3)cc1.[Br-]	-79.6
Cc1c(CCOC(=O)CC23CC4CC(CC(C4)C2)C3)sc[n+]1CC(=O)c1ccc(Br)cc1.[Br-]	-63.5
O=C(CN1C(=O)CSc2ccccc21)N1CCc2ccccc21	9.93
CCCN1CCN(S(=O)(=O)c2c(C)[nH]c(C)c2C(=O)N2CCCCC2)CC1	-0.989
O=C1CC(N2CCN(C/C=C/c3ccccc3)CC2)C(=O)N1CCc1ccccc1 (stereo not drawn)	-4.01
CC(C)CC(=O)Nc1ccc2oc(-c3cccnc3)nc2c1	15.3
CCOc1ccccc1CN1CCN(Cc2ccc3cc(F)ccc3n2)CC1CCO (stereo not drawn)	-44.1
Cc1ccc2nc3c(cc(C(=O)NC4CCCC4)c(=N)n3C3CCCCC3)c(=O)n2c1	-86.2
COc1ccc(C(=O)C(Sc2nnc(C)c(=O)[nH]2)c2ccc(OC)cc2)cc1 (stereo not drawn)	1.35
Cc1ccc(Cn2c(=N)c(C(=O)NC3CCCCC3)cc3c(=O)n4ccccc4nc32)cc1	-5.62
COc1ccc(C(=O)CN2CCN(S(=O)(=O)c3cccc([N+](=O)[O-])c3)CC2)cc1	-64.3
COc1cc(NC(=O)CN2CCN(Cc3ccc4c(c3)OCO4)CC2)cc(OC)c1.O=C(O)C(=O)O	-9.16
CC(=O)Nc1ccc(OS(=O)(=O)c2cc(Cl)ccc2C)cc1	13.6
O=C(NCCCN1CCOCC1)c1sc2cc(Cl)ccc2c1Cl	6.47

Compound	hERG current change (%, negative = inhibition) at 1uM [%]
N#C/C(=C/c1ccc(Cl)cc1)NC(=O)c1ccccc1	12.2
CCOC(=O)c1ccc2c(c1)n(Cc1ccccc1)c(C)[n+]2CC.[O-][Cl+3]([O-])([O-])[O-]	1.03
COc1cc(CNCCc2ccccc2)ccc1OCc1ccc(Cl)nc1.Cl	-0.117
O=C(Nc1cccc(O)c1)c1ccc(C(=O)c2ccccc2)o1	-1.55
Cc1ccc(NC(=O)/C(=C\c2cccs2)NC(=O)c2ccccc2)cc1	-1.02
COc1ccc(-n2c(NCCN(C)C)nc3sc4c(c3c2=O)CCCCC4)cc1	-69.4
CCCCCCn1c(=O)[nH]c2c(c1=O)CCC2	11.6
COc1ccc(Nc2nnc(Cc3ccccc3)c(=O)[nH]2)c(OC)c1	8.03
O=C(NCCc1ccccc1)C1CCC(=O)N(Cc2ccc(Cl)cc2)C1 (stereo not drawn)	5.85
COC(=O)c1ccccc1NC(=O)CN1CCN(Cc2ccccc2)CC1	-69.6
O=C(CSc1nn(-c2ccc(F)cc2)c(=S)s1)N1CCN(C(=O)c2ccco2)CC1	-64.6
Cn1c(-c2cccc([N+](=O)[O-])c2)cnc1NCc1ccc(C#N)cc1.O=C(O)C(=O)O	-56.4
CN(C)Cc1c(O)ccc2occ(C(=O)c3ccccc3)c12	-16.4
Cc1cc(Cl)ccc1NC(=O)COC(=O)c1c(C)noc1C	7.79
Cc1ccc(S(=O)(=O)N2CCCC2C(=O)Nn2cnnc2)cc1 (stereo not drawn)	11.7
Cc1cccc(OCC(O)Cn2c(=N)n(Cc3ccccc3)c3ccccc32)c1.Cl (stereo not drawn)	-16.4
CC(=O)N1CCC(O)(c2cccc(C(F)(F)F)c2)CC1	8.78
O=C(Nc1ccccc1SCC1CSc2nc3ccccc3c(=O)n21)c1ccccc1 (stereo not drawn)	-24.7
Cc1cc(C)cc(NC(=O)CCN2CCOCC2)c1	7.44
CCOC(=O)C1CCN(Cc2cn[nH]c2-c2ccc(C)cc2)CC1	-23.6
N#Cc1nc(COc2cccc(Cl)c2)oc1NCc1ccncc1	-53.8
CC(=O)Nc1ccc(S(=O)(=O)N2CCN(S(=O)(=O)c3ccccc3)CC2)cc1	10.1
Cc1ccc(/C=N\NC(=O)CCc2n[nH]c(=O)[nH]c2=O)o1	10.9
OCCC1CN(Cc2cccn2-c2ccccn2)CCN1C1CCCC1 (stereo not drawn)	3.68

— article PMC4336329 (PLoS ONE, 2015)
